An excerpt weighted towards active compounds, which were near 1.4% of everything screened.
E coli Lon inh: inhibitors of E. coli Lon protease; inhibition, % at 7.94 µM; 360,000 compounds, 0.42% hits; purified E. coli Lon protease, fluorescence polarization; P0A9M0; AID 602123; in the data active = inhibition above about 13%, passing the limit was not always enough
EBV gp42 block: EBV gp42 inhibition | Fluorescence polarization binding assay, mP read-out | inhibition, % (tested at 21.74 µM) | 220,000 compounds, 0.42% hits | AID 1085; in the data active = inhibition above about 50%
GLD-1 TGE inh: GLD-1-TGE RNA interaction inhibition (C. elegans) | Q17339 | purified GLD-1 + fluorescein TGE RNA, fluorescence polarization | inhibition, % at 5.96 µM | 320,000 compounds, 0.44% hits | AID 2280;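 active = percent inhibition above a per-plate cutoff, the plate mean of test compounds plus 3 SD, cut at about 30% in these data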
MCL1 BIM primary: MCL1-BIM-BH3 interaction inhibition (human) | Q07820 | GST-MCL1 / FITC-Bim-BH3 fluorescence polarization | inhibition, % at 10.9 µM | 320,000 compounds, 0.68% hits | AID 2057;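 active = inhibition above the mean inhibition of all tested compounds plus 3 SD, set per campaign, cut at about 40% in these data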;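 also: higher means more loss of mP so more displacement of Bim peptide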
Target sequence (Q07820 whole entry, looked up): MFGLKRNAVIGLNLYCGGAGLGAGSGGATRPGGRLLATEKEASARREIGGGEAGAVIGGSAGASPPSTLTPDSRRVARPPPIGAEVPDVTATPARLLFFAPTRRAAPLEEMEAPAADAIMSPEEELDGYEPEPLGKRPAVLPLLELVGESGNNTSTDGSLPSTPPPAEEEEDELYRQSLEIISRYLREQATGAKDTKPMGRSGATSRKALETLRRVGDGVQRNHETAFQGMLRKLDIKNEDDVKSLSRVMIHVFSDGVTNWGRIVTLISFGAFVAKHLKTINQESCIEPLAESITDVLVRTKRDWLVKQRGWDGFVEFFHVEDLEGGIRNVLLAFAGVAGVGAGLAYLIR
Bcl-xL primary: inhibitors of human Bcl-xL | GST-Bcl-xL / FITC-Bim BH3 peptide fluorescence polarization | inhibition, % at 10.9 µM | 320,000 compounds, 0.7% hits;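 active = inhibition above the mean of all tested compounds plus 3 SD, cutoff set per campaign, cut at about 30% in these data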;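 also: inhibitors lower millipolarization by displacing the labeled peptide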
Target sequence (Q07817 whole entry, looked up): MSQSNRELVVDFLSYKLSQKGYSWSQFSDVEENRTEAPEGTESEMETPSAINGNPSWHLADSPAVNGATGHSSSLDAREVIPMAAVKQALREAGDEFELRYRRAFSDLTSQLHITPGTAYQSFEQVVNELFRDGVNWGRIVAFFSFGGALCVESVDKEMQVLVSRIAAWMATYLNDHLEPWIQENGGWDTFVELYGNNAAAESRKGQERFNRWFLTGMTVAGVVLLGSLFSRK
MEX-5 binding: C. elegans MEX-5 TCR-2 RNA binding activity; Q9XUB2; MEX-5/FITC-TCR2 RNA binding, fluorescence polarization; stronger effect = lower value; activity score (negative = inhibition of binding), % at 10 µM; 300,000 compounds, 0.38% hits;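 active = inhibition past about -25% in most replicates, and total fluorescence under double the plate's negative control median, limit read from the data; inconclusive = replicates evenly split on the limit, or fluorescence at least double controls; inactive = too little inhibition in most replicates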
BCLXL inh confirm: counter-screen for MCL1 inhibitors: confirmation of human Bcl-xL inhibitors; GST-Bcl-xL / FITC-Bim BH3 peptide FP binding; 1,700 compounds, 54% hits; AID 2166; inhibition, % at 10.9 µM; shares compounds with MCL1 BIM primary;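 active = inhibition above a cutoff equal to the mean inhibition of all tested compounds plus 3 SD, cut at about 30% in these data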
MCL1 inh confirm: MCL1-BIM-BH3 interaction inhibition, confirmation; shares compounds with MCL1 BIM primary; GST-MCL1 / FITC-Bim-BH3 fluorescence polarization; inhibition, % at 10.9 µM; 1,700 compounds, 61% hits; AID 2168;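 active = inhibition above the average of all tested compounds plus 3 SD, cut at about 40% in these data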
GLD1 RNA confirm: confirmation of C. elegans GLD-1 TGE RNA binding inhibitors; GLD-1/FL-TGE RNA fluorescence polarization, biochemical; shares compounds with GLD-1 TGE inh; 550 compounds, 10% hits; inhibition, % at 5.96 µM;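 active = average inhibition across triplicates above the hit cutoff set in the primary screen, cut at about 32% in these data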
Hits are given with their value; 0 = inactive; ? = inconclusive; - = no result given; + = active, no number.

SMILES	E coli Lon inh	EBV gp42 block	GLD-1 TGE inh	MCL1 BIM primary	Bcl-xL primary	MEX-5 binding	BCLXL inh confirm	MCL1 inh confirm	GLD1 RNA confirm
O=c1cc(CN2CCOCC2)c2ccc(O)c(O)c2o1	0	-	0	0	0	0	-	-	-
O=C(O)c1ccc2c3c(ncnc13)-c1ccccc1C2=O	-	76.0	59.9	74.5	71.7	?	121.3	141.8	44.8
CC(=O)c1cccc(NC(=O)CSc2ccc(-c3ccco3)nn2)c1	0	-	0	0	0	0	-	-	-
Cn1nc(-c2ccccc2)cc1NS(=O)(=O)c1ccc(C#N)cc1	0	0	60.8	96.9	99.7	0	0	0	0
CNC(=O)N(O)C1N(/N=C/c2cc(Br)ccc2O)C(=S)SC1(C)C (stereo not given)	0	-	0	0	0	0	-	-	-
CC1CCCN(c2nc3ccccc3nc2C(C#N)S(=O)(=O)c2ccccc2)C1 (stereo not given)	0	146.9	55.5	68.5	76.5	?	0	0	0
CCN1CCN(Cc2c(O)ccc3c2O/C(=C\C=C\c2ccccc2)C3=O)CC1	0	0	0	0	0	?	-	-	-
CCC1OC2(C)OC(=N)C1(C#N)C(C#N)(C#N)C2c1ccccc1 (stereo not given)	0	0	44.0	54.7	60.3	0	0	0	0
CCCn1c(/C=C/c2ccccc2)nc2ccccc21	0	0	0	0	0	0	-	-	-
CCOC(=O)c1ccc(NC(=O)[C@@H](NC(N)=O)C(C)C)cc1	0	0	97.8	119.8	110.1	0	0	0	0
COC(=O)c1c(NC(=O)CSc2ncn[nH]2)sc(C)c1C	0	-	32.2	70.8	56.2	0	0	0	0
CN1C(C)(C)CC(O)(C(=O)O)CC1(C)C	0	-	-	-	-	-	-	-	-
Cc1ccccc1N=C(N)Nc1ccccc1C	0	-	43.0	70.7	63.0	-	63.1	84.7	43.4
Cc1ccc2c(CN3CCN(Cc4ccccc4)CC3)cc(=O)oc2c1	0	-	0	0	0	0	-	-	-
CCCCNc1c(N)n(CCCC)c(=O)[nH]c1=O	-	0	37.2	52.0	36.4	?	56.0	79.2	79.0
Cc1ccc(/C=C2/NC(=O)N(Cc3ccccc3)C2=O)o1	0	0	49.8	48.7	38.0	0	0	0	0
CCCC(=O)NCc1ccc2c(c1)cc(C)n2C	0	0	54.3	52.4	48.3	0	0	0	0
CCOC(=O)CC(=O)CSc1nc(-c2cccnc2)cc(C)c1C#N	0	0	35.7	61.6	61.2	0	0	0	0
CC(=O)Oc1ccc(N2C(=O)C3C(C2=O)C(C(=O)c2ccc(Cl)cc2)N2CCCC32)cc1 (stereo not given)	0	0	57.9	73.7	78.2	0	65.6	86.0	0
O=C(C1CCC(=O)N(C2CCCCCC2)C1)N1CCN(c2ccccc2Cl)CC1 (stereo not given)	0	-	30.8	56.6	89.3	0	0	0	0
CN1C(=O)c2ccc(N3CCCC3)cc2C1=O	0	0	36.3	62.7	47.7	0	46.8	55.0	0
COc1ccc(N2CCCC2)c(NC(=O)c2ccc(Br)o2)c1	0	-	38.0	55.8	48.3	0	0	0	41.1
Nc1nn2cc(-c3ccc(Br)cc3)nc2c2ccccc12	0	0	0	0	0	0	-	-	-
Cc1cc(N2O[C@]34C=C[C@]25C[C@@H](O)CC[C@]5(C)C3CC[C@]2(C)[C@@H]([C@H](C)/C=C/[C@H](C)C(C)C)CC[C@H]24)no1 (stereo not given in full)	0	-	-	-	-	-	-	-	-
CNC(=O)COC(=O)c1cc(-c2ccco2)nc2ccccc12	0	0	57.1	121.2	95.9	0	37.9	75.5	0
SMILES	E coli Lon inh	EBV gp42 block	GLD-1 TGE inh	MCL1 BIM primary	Bcl-xL primary	MEX-5 binding	BCLXL inh confirm	MCL1 inh confirm	GLD1 RNA confirm
N#Cc1c(-c2ccco2)cc(C2CC2)nc1N	0	0	0	0	0	0	-	-	-
CCC(=O)OCCNc1cc(Sc2nc3ccccc3s2)c2nonc2c1[N+](=O)[O-]	0	0	38.1	59.7	62.1	0	56.4	71.8	0
N#Cc1ccsc1NC(=O)CN1C(=O)NC2(CCCC2)C1=O	0	-	53.9	70.8	65.5	0	59.2	94.2	0
O=C(CN(Cc1ccc(Cl)cc1)S(=O)(=O)c1ccccc1)NCC1CCCO1 (stereo not given)	0	-	0	0	0	0	-	-	-
Oc1c(Br)cc(Br)cc1C=Nc1cccc2ncccc12	0	-	53.0	72.6	74.2	0	42.6	54.5	0
O=C1S/C(=C/c2ccc(N3CCOCC3)o2)C(=O)N1Cc1ccc(F)cc1	0	0	0	0	0	0	-	-	-
O=C(COC(=O)c1ccc([N+](=O)[O-])o1)NCc1ccc2c(c1)OCO2	0	-	0	-	-	-	-	-	-
O=C(N/N=C/C1CC2CCC1C2)c1c[nH]c2ccccc12 (stereo not given)	0	0	0	0	0	0	-	-	-
COc1cc(/C=C2/C(=O)NN(c3ccc(C)c(Cl)c3)C2=O)cc([N+](=O)[O-])c1O	0	-	-	-	-	0	-	-	-
Cc1c(NC=C(C#N)C#N)c(=O)n(-c2ccccc2)n1C	0	0	35.0	74.9	85.8	0	0	0	0
CCOC(=O)c1ccc(NC(=O)CN(c2ccc(C)cc2)S(=O)(=O)c2c(C)n[nH]c2C)cc1	0	0	74.3	105.7	92.2	0	0	0	0
CN1CCc2c(sc3c2c(=O)n(-c2ccc(Cl)cc2)c2nncn32)C1	0	0	0	0	0	0	-	-	-
COc1ccc(CCN2C(=O)CC(N3CCOCC3)C2=O)cc1 (stereo not given)	0	0	0	0	0	0	-	-	-
O=c1[nH]c2cc3c(cc2cc1CN(Cc1nnnn1CC1CCCO1)C1CCCCC1)OCO3 (stereo not given)	0	57.4	43.2	84.9	76.7	0	45.1	67.9	0
COc1ccc(F)cc1-c1cc(NC=O)c2ncc(-c3cccc(C(F)(F)F)c3)n2c1	0	-	-	-	-	-	-	-	-
Cc1ccc2cc(CCNC(=O)CCCc3ccccc3)c(=O)[nH]c2c1C	0	-	0	0	0	0	-	-	-
CN(C)/C=C1\SC(=S)N(c2ccc(Br)cc2)C1=O	0	0	73.4	175.9	131.1	0	+	+	31.8
CC(=O)OCCNc1cc(N2CCN(C)CC2)c2noc3c2c1C(=O)c1ccccc1-3	0	0	-	-	-	-	-	-	-
CC(OC(=O)/C(C#N)=C/c1ccc(N(C)C)cc1)C(=O)NCc1ccco1 (stereo not given)	0	-	76.8	128.8	110.6	0	99.0	141.9	56.0

Bioassay records deposited in PubChem BioAssay by several laboratories.
